Reference: PubChem BioAssay (NCATS)
Inconclusive results are not listed. Calls of active or inactive are those of the source. Calls come from the whole dose curve; as a rule, active = well fitted curve in the direction sought with a large enough effect; inconclusive = small, poorly fitted or top-dose-only effect, or another doubt; inactive = no such curve, though single readings can be large; an effect the other way counts as inactive or inconclusive. Where a SMILES comes first, the peptide text is derived from it.

Columns and labels:
KB-3-1 = test: Cytotoxic Profiling of Annotated Libraries Using Quantitative High-Throughput Screening (AID 1296008); conditions: Five cell lines viability, CellTiter-Glo ATP luminescence, 48-72 h; max response: hits give low values; note: nearly all actives have a fitted effect of over 60% in size; for max response: % is set by controls: 0 for no effect and ±100 for the full control effect
Method in brief: (§1)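 Compounds were pin-transferred onto cells and incubated 48 or 72 hr at 37 degree Celsius, 95% humidity. CellTiter-Glo was added, plates sat 10 min at room temperature, then ATP-coupled luminescence was imaged as the viability read-out.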

NIH3T3 [1] = test: as above; conditions: Five cell lines viability, CellTiter-Glo ATP luminescence, 48-72 h; max response: hits give low values
Method in brief: as §1

HACAT = test: qHTS assay to identify novel small-molecules to repurpose for Merkel cell carcinoma treatment (AID 1296009); conditions: MCC and control cell lines, CellTiter-Glo viability, 72 h; note: nearly all actives have a fitted effect of over 60% in size
Method in brief: (§2)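 Viability readout: ATP luminescence (CellTiter-Glo) after 72 hr drug exposure at 37 degree celsius. Dose-response format was 8 points for NPC and 11 points for MIPE; data normalized to in-plate controls.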

HEK293T [2] = test: as above; conditions: MCC and control cell lines, CellTiter-Glo viability, 72 h; series mostly up to 44.8 µM
Method in brief: as §2

NIH3T3 [3] = test: as above; conditions: MCC and control cell lines, CellTiter-Glo viability, 72 h; at 44.8 µM (top of the series) unless noted
Method in brief: as §2

C33A = test: Primary qHTS to identify gynecologic anti-cancer compounds using libraries of approved drugs and bioactive compounds (AID 1345084); conditions: Gynecologic cancer cell panel viability, ATPlite luminescence, 48 h; series mostly up to 57.5 µM; note: % is set by controls: 0 for no effect and ±100 for the full control effect; nearly all actives have a fitted effect of over 55% in size
Method in brief: (§3)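 In this quantitative HTS, cell killing is estimated from loss of ATP-dependent luciferase light. Cells see five compound concentrations over a 48 h exposure.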

CAOV3 = test: as above; conditions: Gynecologic cancer cell panel viability, ATPlite luminescence, 48 h; series mostly up to 57.5 µM
Method in brief: as §3

CASKI = test: as above; conditions: Gynecologic cancer cell panel viability, ATPlite luminescence, 48 h; series mostly up to 57.5 µM
Method in brief: as §3

Es-2 = test: as above; conditions: Gynecologic cancer cell panel viability, ATPlite luminescence, 48 h; series mostly up to 57.5 µM
Method in brief: as §3

HeLa = test: as above; conditions: Gynecologic cancer cell panel viability, ATPlite luminescence, 48 h; series mostly up to 57.5 µM
Method in brief: as §3

Hek293T [4] = test: as above; conditions: Gynecologic cancer cell panel viability, ATPlite luminescence, 48 h, control line for the selectivity index; series mostly up to 57.5 µM
Method in brief: as §3

JEG-3 = test: as above; conditions: Gynecologic cancer cell panel viability, ATPlite luminescence, 48 h; series mostly up to 57.5 µM
Method in brief: as §3

OV90 = test: as above; conditions: Gynecologic cancer cell panel viability, ATPlite luminescence, 48 h; series mostly up to 57.5 µM
Method in brief: as §3

PA-1 = test: as above; conditions: Gynecologic cancer cell panel viability, ATPlite luminescence, 48 h; series mostly up to 57.5 µM
Method in brief: as §3

[5] = at 44.8 µM (top of the series) unless noted

CC1C(=O)CC2C3C(O)CC(C(=O)O)C12CC3(C)C (configuration not stated)
inactive: max response (KB-3-1) 3.18% | outcome (NIH3T3 [1]) | outcome (HACAT; [5]) | Potency (HEK293T [2]) | outcome (NIH3T3 [3]) | Potency (C33A) | Potency (CAOV3) | Potency (CASKI) | Potency (Es-2) | Potency (HeLa) | Potency (Hek293T [4]) | Potency (JEG-3) | Potency (OV90) | Potency (PA-1)

C=C[C@H]1[C@H](O[C@@H]2O[C@H](CO[C@@H]3OC[C@](O)(CO)[C@H]3O)[C@@H](O)[C@H](O)[C@H]2O)OC=C2C(=O)OCC[C@H]21
inactive: outcome (KB-3-1) | outcome (NIH3T3 [1]) | outcome (HACAT; [5]) inactive [at 17.4 µM] | Potency (HEK293T [2]) | outcome (NIH3T3 [3]) inactive [at 17.4 µM] | Potency (C33A) | Potency (CAOV3) | Potency (CASKI) | Potency (Es-2) | Potency (HeLa) | Potency (Hek293T [4]) | Potency (JEG-3) | Potency (OV90) | Potency (PA-1)

CC(=O)c1c(C)cc(O)cc1O[C@@H]1O[C@H](CO)[C@@H](O)[C@H](O)[C@H]1O
inactive: outcome (KB-3-1) | outcome (NIH3T3 [1]) | outcome (HACAT; [5]) | Potency (HEK293T [2]) | outcome (NIH3T3 [3]) | Potency (C33A) | Potency (CAOV3) | Potency (CASKI) | Potency (Es-2) | Potency (HeLa) | Potency (Hek293T [4]) | Potency (JEG-3) | Potency (OV90) | Potency (PA-1)

CCOc1nc2cccc(C(=O)OCc3oc(=O)oc3C)c2n1Cc1ccc(-c2ccccc2-c2noc(O)n2)cc1
inactive: outcome (KB-3-1) | outcome (NIH3T3 [1]) | outcome (HACAT; [5]) | Potency (HEK293T [2]) | outcome (NIH3T3 [3]) | Potency (C33A) | Potency (CAOV3) | Potency (CASKI) | Potency (Es-2) | Potency (HeLa) | Potency (Hek293T [4]) | Potency (JEG-3) | Potency (OV90) | Potency (PA-1)

CC1NC(=O)CNC(=O)C(C(C)C)NC(=O)C2CCCN2C(=O)C(C(C)C)NC(=O)C(Cc2c[nH]c3ccccc23)NC1=O (configuration not stated) (cyclo(GAWVPV); configuration not given here)
inactive: outcome (KB-3-1) | outcome (NIH3T3 [1]) | outcome (HACAT; [5]) inactive [at 17.4 µM] | Potency (HEK293T [2]) | outcome (NIH3T3 [3]) inactive [at 17.4 µM] | Potency (C33A) | Potency (CAOV3) | Potency (CASKI) | Potency (Es-2) | Potency (HeLa) | Potency (Hek293T [4]) | Potency (JEG-3) | Potency (OV90) | Potency (PA-1)

COc1cc([C@H]2OC[C@@H]3[C@@H](c4ccc(O[C@@H]5O[C@H](CO)[C@@H](O)[C@H](O)[C@H]5O)c(OC)c4)OC[C@]23O)ccc1O
inactive: max response (KB-3-1) 3.2% | outcome (NIH3T3 [1]) | outcome (HACAT; [5]) inactive [at 17.4 µM] | Potency (HEK293T [2]) | outcome (NIH3T3 [3]) inactive [at 17.4 µM] | Potency (C33A) | Potency (CAOV3) | Potency (CASKI) | Potency (Es-2) | Potency (HeLa) | Potency (Hek293T [4]) | Potency (JEG-3) | Potency (OV90) | Potency (PA-1)

CO[C@@H]1COCC[C@@H]1N[C@@H]1CC[C@@](C(=O)N2CCc3ncc(C(F)(F)F)cc3C2)(C(C)C)C1
inactive: outcome (KB-3-1) | max response (NIH3T3 [1]) -6.53% | outcome (HACAT; at 17.4 µM (top of the series)) | outcome (HACAT; at 44.8 µM (top of the series)) | Potency (HEK293T [2]) | Potency (C33A) | Potency (CAOV3) | Potency (CASKI) | Potency (Es-2) | Potency (HeLa) | Potency (Hek293T [4]) | Potency (JEG-3) | Potency (OV90) | Potency (PA-1)

COc1ccc2c(c1)OC[C@]1(O)c3cc4c(cc3O[C@H]21)OCO4
inactive: outcome (KB-3-1) | outcome (NIH3T3 [1]) | outcome (HACAT; [5]) | Potency (HEK293T [2]) | outcome (NIH3T3 [3]) | Potency (C33A) | Potency (CAOV3) | Potency (CASKI) | Potency (Es-2) | Potency (HeLa) | Potency (Hek293T [4]) | Potency (JEG-3) | Potency (OV90)

CC1=C2C3OC(=O)C(C)C3(O)CCC2(C)CCC1=O (configuration not stated)
inactive: outcome (KB-3-1) | outcome (NIH3T3 [1]) | outcome (HACAT; [5]) | Potency (HEK293T [2]) | outcome (NIH3T3 [3]) | Potency (C33A) | Potency (CAOV3) | Potency (CASKI) | Potency (Es-2) | Potency (HeLa) | Potency (Hek293T [4]) | Potency (JEG-3) | Potency (OV90) | Potency (PA-1)

C=C1C[C@]23C[C@H]1CC[C@H]2[C@@]12C=C[C@H](O)[C@@](C)(C(=O)O1)[C@H]2[C@@H]3C(=O)O
inactive: outcome (KB-3-1) | outcome (NIH3T3 [1]) | outcome (HACAT; [5]) | Potency (HEK293T [2]) | outcome (NIH3T3 [3]) | Potency (C33A) | Potency (CAOV3) | Potency (CASKI) | Potency (Es-2) | Potency (HeLa) | Potency (Hek293T [4]) | Potency (JEG-3) | Potency (OV90) | Potency (PA-1)

CC1CCC2(C(=O)OC3OC(CO)C(O)C(O)C3O)CCC3(C)C(=CCC4C5(C)CC(O)C(O)C(C)(C(=O)O)C5CCC43C)C2C1(C)O (configuration not stated)
inactive: max response (KB-3-1) 1.03% | outcome (NIH3T3 [1]) | outcome (HACAT; [5]) inactive [at 17.4 µM] | Potency (HEK293T [2]) | outcome (NIH3T3 [3]) inactive [at 17.4 µM] | Potency (C33A) | Potency (CAOV3) | Potency (CASKI) | Potency (Es-2) | Potency (HeLa) | Potency (Hek293T [4]) | Potency (JEG-3) | Potency (OV90)
